Columns and labels:
[1] = target: T1, Aspartate--tRNA(Asp/Asn) ligase (Mycobacterium tuberculosis (strain ATCC 25618 / H37Rv)) (UniProt P9WFW3); assay: Assay for Asp RNA synthetase-1 from Mycobacterium tuberculosis; assay type: functional; set-up: scale not given: direction of the effect not stated beside the values; conditions: 30 µM; also: in the data most compounds retested in dose-response had high values
T1 sequence (whole entry): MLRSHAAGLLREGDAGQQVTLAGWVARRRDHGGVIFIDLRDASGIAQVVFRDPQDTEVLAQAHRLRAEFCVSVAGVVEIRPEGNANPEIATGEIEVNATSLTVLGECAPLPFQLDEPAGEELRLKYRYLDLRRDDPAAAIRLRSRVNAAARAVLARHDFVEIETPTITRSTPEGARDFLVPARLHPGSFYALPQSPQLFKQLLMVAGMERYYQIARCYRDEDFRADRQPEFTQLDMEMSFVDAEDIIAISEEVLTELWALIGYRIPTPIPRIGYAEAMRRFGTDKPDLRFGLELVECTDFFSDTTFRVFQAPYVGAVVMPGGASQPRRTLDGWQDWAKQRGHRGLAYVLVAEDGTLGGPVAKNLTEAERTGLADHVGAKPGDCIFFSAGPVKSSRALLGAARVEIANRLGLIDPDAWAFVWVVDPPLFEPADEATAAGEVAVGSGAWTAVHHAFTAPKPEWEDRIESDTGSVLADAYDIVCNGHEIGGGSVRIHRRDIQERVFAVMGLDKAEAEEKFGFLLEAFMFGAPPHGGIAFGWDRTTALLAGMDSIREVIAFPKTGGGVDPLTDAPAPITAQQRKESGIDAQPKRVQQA

[2] = target: Shiga toxin 2 (Escherichia coli O157:H7) (UniProt P09385+P09386); assay: E. coli 0.157:H7 Shiga Toxin SOP - stx2 screening assay; assay type: functional; set-up: scale not given: direction of the effect not stated beside the values; conditions: 30 µM

| Structure (SMILES) | Percent Effect [1] [%] | Percent Effect [2] [%] |
| --- | --- | --- |
| Clc1ccccc1C1(c2ccnc(-c3ncccn3)n2)CCNCC1 | 8.32 | -34.1 |
| CCN1CCOC(CNCc2ccccc2OCC(=O)N(C)C)C1 (stereo not drawn) | -4.95 | 21.6 |
| Cc1ccc(OCCC(=O)N2CCN(c3cnccn3)CC2)cc1C | -0.856 | -12.8 |
| CC(C)c1noc(C(C)N2CCN(CCO)CC2)n1 (stereo not drawn) | 13 | 16.1 |
| CC(C)NS(=O)(=O)c1cc(C(=O)O)cc(-c2ccccc2CN(C)C)c1 | 1.25 | -13.2 |
| O=C(CSc1ccccc1Cl)NS(=O)(=O)c1ccc2c(c1)OCCO2 | -8.39 | -0.0514 |
| CCCc1c(C(=O)NC2CCCC2)nnn1-c1ccc(OC)cc1 | -1.57 | -4.2 |
| CCCS(=O)(=O)NCC1CCOc2ccccc2C1 (stereo not drawn) | 0.416 | -40 |
| NC(=O)C1CCN(c2nc3nccc(-c4ccccc4)c3c(=O)[nH]2)CC1 | -4.72 | -30.6 |
| Cc1nnc(CN2CCC(N(C)Cc3nnc(C4CC4)n3C)C2)o1 (stereo not drawn) | -1.43 | 18.5 |
| Cc1ccc(CNC(=O)Nc2cc(C(F)(F)F)c[nH]c2=O)cn1 | -6.46 | 8.32 |
| Cc1nn(C)c2c(NCCCn3cccn3)ncnc12 | -6.88 | -37.5 |
| Cc1cc(C)n(C2CCCN(C(=O)c3ccc(NC4CC4)nc3)C2)n1 (stereo not drawn) | -1.9 | 27 |
| c1ccc(-n2nnnc2CN2CCCC(Cn3cncn3)C2)cc1 (stereo not drawn) | 2.98 | 6.15 |
| O=C(CCc1nccs1)N1CCCC(N2CCNC2=O)C1 (stereo not drawn) | 6.01 | -8.24 |
| Cc1nc(C)n(C2CCCN(C(=O)c3cnc[nH]3)C2)n1 (stereo not drawn) | -5.96 | 9.84 |
| COc1cc(CNCc2c(C)nn(C)c2N(C)C)ccn1 | 3.75 | 13 |
| CC(C)OCCN(Cc1cccc(O)c1)C1CCC(O)CC1 (stereo not drawn) | 3.29 | -13.5 |
| COC[C@@]12CC[C@@H](N3CCOCC3)C[C@H]1CCN(c1ncccn1)C2 | -4.45 | 17.6 |
| CN(C)S(=O)(=O)N1CCCC(c2cccc(Cc3ccccc3)n2)C1 (stereo not drawn) | 2.78 | 67.3 |
| Cn1ccnc1CN1C[C@@H](CN2CCC(CO)CC2)[C@@H](CO)C1 | -1.77 | 12.7 |
| CN(Cc1ccco1)C[C@H]1OC[C@@H]2CCN(Cc3nccs3)C[C@@H]21 | 4.31 | -45.7 |
| Cc1nc(C2CCCN2Cc2nnc(C3CC3)o2)no1 (stereo not drawn) | 1.34 | 20 |
| CC(C)c1ncc2c(n1)CN(Cc1cccc(OCC(N)=O)c1)CC2 | 3.81 | 12.8 |
| COCCO[C@@H]1CCN(Cc2csc(C)n2)[C@H]1Cc1ccccc1 | 3.03 | 1.09 |
| Cc1cccc(-c2nc(CN3CCc4cnc(C)nc4C3)no2)c1 | 4.76 | 6.99 |
| CC(C)CCN(C)C(=O)c1nc(S(C)(=O)=O)n2ccccc12 | -3.39 | 26.2 |
| Cc1cnn(CC2CCCN2C(=O)c2ccc(C(N)=O)cn2)c1 (stereo not drawn) | -2.92 | 11.5 |
| CN(C)Cc1ccc(C2CCCCN2C(=O)c2cccc(CO)n2)cc1 (stereo not drawn) | -3.06 | 0.431 |

Source: ChEMBL document CHEMBL3988442, “University of Dundee, Small-Polar-MMV Screening Library” (2021)
